In PubChem BioAssay (NCATS) one finds Potency data, which are given here for 40 molecules.

Results filed as inconclusive are left out. Entries that show only a call come without a potency. Calls of active or inactive are those of the source. Calls follow the shape of the dose curve; as a rule, active = well fitted inhibition curve with a large enough effect; inconclusive = small, poorly fitted or top-dose-only effect, or effect the other way; inactive = flat fitted curve, though single readings scatter.
Potency is read from the fitted curve at half-maximal effect.

This experiment in a line: qHTS for Inhibitors of Plasmodium falciparum (GB4) proliferation (AID 504315). Also: nearly all actives have a fitted effect of over 50% in size. Conditions: P. falciparum GB4 in erythrocytes, SYBR Green DNA, 72 h; series mostly up to 6.7 µM. The procedure, abridged: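 Erythrocytes infected with P. falciparum line (0.3% parasitemia, 2.5% hematocrit final) incubated with compounds 72 h at 37 °C, 5% CO2; SYBR Green lysis buffer added, fluorescence read next day. Normalized to 0.29 uM artemisinin and DMSO.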
Turning to `CCc1cc2c(nc1CC)CCN(CCC(C)=NOCC[C@@H]1C=C[C@H](OC(C)=O)[C@@H](COC(C)=O)O1)C2`, the Potency result is “inactive”.

With `COCCN1C(=O)CC[C@@]23C1=NC(C(=O)OC)=C(C(=O)OC)[C@@H]2N(CC=C(C)C)c1ccccc13`, the Potency entry is “inactive”.

Take `COc1ccc([C@]23Cc4ccccc4[C@H](O2)c2c(cc(-c4ccccc4)oc2=O)O3)cc1`: the Potency entry was “inactive”.

As to `COC(=O)C1=C(C(=O)OC)[C@@H]2N(C)c3ccccc3[C@@]23CCC(=O)N(Cc2ccc(OC)cc2)C3=N1`, the Potency result was “inactive”.

For `C[C@]12C[C@@](C)(C=C1C=Cc1ccc(C(F)(F)F)cc1)C(=O)C[C@H]2c1ccc(C(F)(F)F)cc1`, the Potency is 1510 nM (active).

`COCC=CC1=CC2=CC(=O)C(C)(OC(=O)c3cnc4ccccc4n3)C(=O)C2=CN1CCc1c[nH]c2ccccc12` (stereo not given): the Potency result was “inactive”.

For `COc1cccc([C@H]2Oc3ccc(OC)cc3C(=NO[C@H](C)CN3CCCc4nc(C)c(C)cc43)[C@H]2O)c1`, the Potency entry is “inactive”.

As for `CC1(OC(=O)c2ccc(Cl)nc2)C(=O)C=C2C=C(c3ccsc3)OC=C2C1=O` (stereo not given), the Potency result was “inactive”.

With `CC(=O)O[C@@H]1C(CO[Si](C)(C)C(C)(C)C)=C(Br)C(=O)[C@@H]2O[C@]12C`, the Potency entry is “inactive”.

As to `C#CC1(O)C2C=C(OC)C(=O)C1C(c1ccccc1)C2C` (stereo not given), the Potency result was “inactive”.

On to `COc1ccc([C@]23Cc4cc(OC)c(OC)cc4[C@H](O2)c2c(cc(C)oc2=O)O3)cc1`, for which the Potency entry is “inactive”.

Turning to `COc1ccc(N2C(=O)N3[C@H](c4ccccc4)[C@@H](C)C[C@H]4c5ccccc5C[C@]43C2=O)cc1`, the Potency entry was “inactive”.

Take `Cc1cc2c(c(=O)n1Cc1ccccc1)[C@H]1O[C@](CCCCN3C(=O)c4ccccc4C3=O)(Cc3cc(C#N)ccc31)O2`: the Potency result is “inactive”.

`C=CC[C@@H]1C=CC(ON=CC[C@@H]2C=C[C@@H](OC(C)=O)[C@@H](COC(C)=O)O2)[C@H](CO)O1` (stereo not given in full): the Potency entry was “inactive”.

For `C[C@@H](c1ccccc1)N1C(=O)[C@@H]2[C@H]3[C@H](O)[C@H](O)CC(=NOC[C@@H](O)COCc4ccco4)[C@H]3CC[C@H]2C1=O`, the Potency entry is “inactive”.

For the molecule `CCOC(=O)CCN1C(=O)[C@@H]2[C@H]3[C@H](O)[C@H](O)CC(=NOCc4ccccc4)[C@@H]3CC[C@H]2C1=O`, the Potency result is “inactive”.

With `CC1=CC[C@@H](COc2ccccc2)O[C@@]2(C1)C(=O)N(CC1CC1)c1ccccc12`, the Potency result is “inactive”.

`COC(=O)C1=C(C)N(CC2CC2)C(=O)NC1c1ccc(Br)cc1` (stereo not given): the Potency result is “inactive”.

With `C[C@@H]1C=CCC(=O)N2[C@H](CC(=O)N[C@@H]1c1ccccc1)C[C@@H](C)[C@@H]2c1ccccc1`, the Potency result is “inactive”.

With `COc1ccc(COC(=O)NN=C2C[C@@H](O)[C@@H](O)[C@@H]3[C@H]4C(=O)N(C5CCCCC5)C(=O)[C@@H]4CC[C@H]23)cc1`, the Potency entry is “inactive”.

As to `CC1=C[C@]2(O[C@H](COc3ccccc3)C1)C(=O)N(C)c1ccccc12`, the Potency result was “inactive”.

With `COC1=C(C(=O)c2ccccc2)C(=O)[C@@]2(CC=C(C)C)CC(C#N)C[C@@]1(CC=C(C)C)C2=O` (stereo not given in full), the Potency result is “inactive”.

Consider `COc1cccc([C@@H]2Oc3ccc(OC)cc3C(=O)[C@@H]2OC(=O)Nc2cc(OC)c(OC)c(OC)c2)c1`, for which the Potency result was “inactive”.

With `COC(=O)C(C(=O)OC)[C@@H]1O[C@@]23COC=C[C@]2(C)[C@@H]3c2ccccc21`, the Potency result was “inactive”.

Regarding `CCC12C=C(C=Cc3ccccc3)C(CC)(C1)C(c1ccccc1)CC2=O` (stereo not given), the Potency entry is “inactive”.

As to `CC1=CC[C@@H](COc2ccccc2)O[C@@]2(C1)C(=O)N(Cc1ccc(F)cc1)c1ccccc12`, the Potency result is “inactive”.

For the molecule `COc1ccc2c(c1)CO[C@H]([C@H](O)CO)[C@H]2C=CC#Cc1ccc(C(C)(C)C)cc1`, the Potency entry was “inactive”.

`N#Cc1ccc2c(c1)C[C@]1(CCCCN3C(=O)c4ccccc4C3=O)Oc3cc(-c4ccccc4)oc(=O)c3[C@H]2O1`: the Potency result was “inactive”.

In the case of `O=c1oc2ccccc2c2c1[C@H]1O[C@](c3ccsc3)(Cc3ccccc31)O2`, the Potency result is “inactive”.

Regarding `O=C1CCCC2=C1[C@H]1O[C@](c3ccsc3)(Cc3c1ccc1ccccc31)O2`, the Potency result was “inactive”.

For the molecule `CC1(C)CC(=O)C2=C(C1)O[C@@]1(c3ccsc3)Cc3cc(C#N)ccc3[C@H]2O1`, the Potency entry is “inactive”.

In the case of `COc1cccc([C@@H](NC(=O)C(F)(F)F)[C@@H]2CCCC=C2c2ccccc2)c1`, the Potency entry is “inactive”.

With `CC(=O)C1=C(C)N(Cc2ccccc2)C(=O)NC1CCc1ccccc1` (stereo not given), the Potency result is “inactive”.

Regarding `Oc1ccc2c(c1-c1c(O)c(Br)cc3c1CCCC3)CCCC2`, the Potency entry is “inactive”.

Take `COc1ccc(COC(=O)NN=C2C[C@@H](O)[C@@H](O)[C@@H]3[C@H]4C(=O)N([C@@H](C)c5ccccc5)C(=O)[C@@H]4CC[C@H]23)cc1`: the Potency entry was “inactive”.

As to `COC(=O)C1=C(C(=O)OC)[C@@H]2N(C)c3ccccc3[C@@]23C[C@@H](C(=O)OC)N(C(=O)NCCBr)C3=N1`, the Potency result was “inactive”.

As to `CC(=O)C1=C(C)N(CCC=Cc2ccccc2)C(=O)NC1c1ccccc1` (stereo not given), the Potency result is “inactive”.

Consider `C[C@H]1CC[C@H]2C(=O)N(Cc3ccccc3)C[C@@H](O)CN2[C@H]1c1cccc(Br)c1`, for which the Potency result was “inactive”.

In the case of `C=C(CCN1C=C(C(=O)OCC)C(c2ccccc2)NC1=O)c1ccc(Cl)cc1` (stereo not given), the Potency entry was “inactive”.

`COc1cccc([C@@H]2Oc3ccc(Br)cc3C(=O)[C@@H]2O)c1`: the Potency entry was “inactive”.
